About 410 targets per protein were measured; listed, in parts, are those with the strongest signals and a random draw of the rest.
Key:
Assay in all cases: glycan array binding signal (z-score within array); higher = stronger binding
Conditions in all cases: glycan notation: IUPAC condensed, linker removed
Fuc(a1-2)Gal(b1-4)GlcNAc = target: Fuc(a1-2)Gal(b1-4)GlcNAc
In short: (§1)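 The Consortium for Functional Glycomics database supplied 3228 glycan arrays, of which those lacking an available protein sequence were dropped. The binding signal, a within-array Z-score, was averaged across arrays of the same protein sequence and across linkers. Negative scores can be read as non-binding.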

[1] = target: Fuc(a1-2)Gal(b1-4)GlcNAc(b1-2)[Fuc(a1-2)Gal(b1-4)GlcNAc(b1-4)]Man(a1-3)[Fuc(a1-2)Gal(b1-4)GlcNAc(b1-2)Man(a1-6)]Man(b1-4)GlcNAc(b1-4)GlcNAc
In short: as §1

[2] = target: Fuc(a1-2)[Gal(a1-3)]Gal(b1-4)[Fuc(a1-3)]Glc
In short: as §1

[3] = target: Fuc(a1-2)[GalNAc(a1-3)]Gal(b1-3)GlcNAc(b1-2)Man(a1-3)[Fuc(a1-2)[GalNAc(a1-3)]Gal(b1-3)GlcNAc(b1-2)Man(a1-6)]Man(b1-4)GlcNAc(b1-4)GlcNAc
In short: as §1

[4] = target: Fuc(a1-3)[Gal(b1-4)]GlcNAc
In short: as §1

[5] = target: Fuc(a1-3)[Gal(b1-4)]GlcNAc(b1-3)Gal(b1-3)[Fuc(a1-4)]GlcNAc
In short: as §1

[6] = target: Gal(a1-3)[Gal(a1-4)]Gal(b1-4)GlcNAc
In short: as §1

Gal(a1-6)Glc = target: Gal(a1-6)Glc
In short: as §1

[7] = target: Gal(b1-3)GlcNAc(b1-2)[Gal(b1-3)GlcNAc(b1-6)]Man(a1-6)[Gal(b1-3)GlcNAc(b1-2)Man(a1-3)]Man(b1-4)GlcNAc(b1-4)GlcNAc
In short: as §1

[8] = target: Gal(b1-4)GlcNAc(b1-2)[Gal(b1-4)GlcNAc(b1-6)]Man(a1-6)[Gal(b1-4)GlcNAc(b1-2)Man(a1-3)]Man(b1-4)GlcNAc(b1-4)GlcNAc
In short: as §1

[9] = target: Gal(b1-4)GlcNAc(b1-3)Gal(b1-4)Glc
In short: as §1

[10] = target: Gal(b1-4)GlcNAc(b1-3)Gal(b1-4)[Fuc(a1-3)]GlcNAc(b1-3)Gal(b1-4)[Fuc(a1-3)]GlcNAc
In short: as §1

Gal3S(b1-4)GlcNAc = target: Gal3S(b1-4)GlcNAc
In short: as §1

[11] = target: Gal3S(b1-4)[Fuc(a1-3)]Glc6S
In short: as §1

GalNAc(b1-3)Gal = target: GalNAc(b1-3)Gal
In short: as §1

[12] = target: GalNAc(b1-3)Gal(a1-4)Gal(b1-4)GlcNAc(b1-3)Gal(b1-4)Glc
In short: as §1

[13] = target: GlcNAc(a1-4)Gal(b1-4)GlcNAc(b1-3)Gal(b1-4)GlcNAc(b1-3)Gal(b1-4)GlcNAc
In short: as §1

[14] = target: GlcNAc(b1-2)Man(a1-3)[GlcNAc(b1-2)Man(a1-6)]Man(b1-4)GlcNAc(b1-4)GlcNAc
In short: as §1

[15] = target: GlcNAc(b1-2)[GlcNAc(b1-4)]Man(a1-3)[GlcNAc(b1-4)][GlcNAc(b1-2)[GlcNAc(b1-6)]Man(a1-6)]Man(b1-4)GlcNAc(b1-4)GlcNAc
In short: as §1

[16] = target: GlcNAc(b1-3)Gal(b1-4)GlcNAc(b1-3)Gal(b1-4)GlcNAc
In short: as §1

Kdn(a2-3)Gal(b1-3)GalNAc = target: Kdn(a2-3)Gal(b1-3)GalNAc
In short: as §1

Kdn(a2-3)Gal(b1-4)GlcNAc = target: Kdn(a2-3)Gal(b1-4)GlcNAc
In short: as §1

[17] = target: Man(a1-2)Man(a1-2)Man(a1-3)Man
In short: as §1

[18] = target: Man(a1-2)Man(a1-2)Man(a1-6)[Man(a1-3)]Man
In short: as §1

[19] = target: Man(a1-2)Man(a1-3)[Man(a1-2)Man(a1-6)]Man
In short: as §1

[20] = target: Man(a1-2)Man(a1-3)[Man(a1-2)Man(a1-6)]Man(a1-6)[Man(a1-2)Man(a1-2)Man(a1-3)]Man
In short: as §1

[21] = target: Man(a1-2)Man(a1-3)[Man(a1-2)Man(a1-6)]Man(a1-6)[Man(a1-2)Man(a1-2)Man(a1-3)]Man(b1-4)GlcNAc(b1-4)GlcNAc
In short: as §1

[22] = target: Man(a1-2)Man(a1-3)[Man(a1-6)]Man(a1-6)[Man(a1-2)Man(a1-3)]Man(b1-4)GlcNAc(b1-4)GlcNAc
In short: as §1

[23] = target: Man(a1-2)Man(a1-6)[Man(a1-3)]Man(a1-6)[Man(a1-2)Man(a1-2)Man(a1-3)]Man
In short: as §1

[24] = target: Man(a1-2)Man(a1-6)[Man(a1-3)]Man(a1-6)[Man(a1-2)Man(a1-2)Man(a1-3)]Man(b1-4)GlcNAc(b1-4)GlcNAc
In short: as §1

[25] = target: Man(a1-3)[Man(a1-6)]Man(a1-6)[Man(a1-2)Man(a1-3)]Man(b1-4)GlcNAc(b1-4)GlcNAc
In short: as §1

[26] = target: Man(a1-3)[Man(a1-6)]Man(b1-4)GlcNAc(b1-4)GlcNAc
In short: as §1

[27] = target: Neu5Ac(a2-3)Gal(b1-3)[Fuc(a1-4)]GlcNAc(b1-3)Gal(b1-3)[Fuc(a1-4)]GlcNAc
In short: as §1

[28] = target: Neu5Ac(a2-3)Gal(b1-4)GlcNAc(b1-6)[Gal(b1-3)]GalNAc
In short: as §1

[29] = target: Neu5Ac(a2-6)Gal(b1-4)GlcNAc(b1-2)Man(a1-3)[GlcNAc(b1-2)Man(b1-4)GlcNAc(b1-2)Man(a1-6)]Man(b1-4)GlcNAc(b1-4)GlcNAc
In short: as §1

[30] = target: Neu5Ac(a2-6)GlcNAc(b1-4)GlcNAc(b1-4)GlcNAc
In short: as §1

[31] = target: Neu5Ac(a2-8)Neu5Ac(a2-3)Gal(b1-3)GalNAc(b1-4)[Neu5Ac(a2-8)Neu5Ac(a2-3)]Gal(b1-4)Glc
In short: as §1

[32] = target: Neu5Ac(a2-8)Neu5Ac(a2-8)Neu5Ac(a2-3)Gal(b1-4)Glc
In short: as §1

[33] = target: Neu5Ac(a2-8)Neu5Ac(a2-8)Neu5Ac(a2-8)Neu5Ac(a2-3)[GalNAc(b1-4)]Gal(b1-4)Glc
In short: as §1

Neu5Ac(b2-6)GalNAc = target: Neu5Ac(b2-6)GalNAc
In short: as §1

[34] = target: Neu5Gc(a2-3)Gal(b1-3)[Fuc(a1-4)]GlcNAc
In short: as §1

Neu5Gc(a2-3)Gal(b1-4)Glc = target: Neu5Gc(a2-3)Gal(b1-4)Glc
In short: as §1

B1: Gz-CVNH (Gibberella zeae) (protein)
chain: MGSSHHHHHHSSGLVPRGSHMGNFHESSNNIWLEDGHILHAECGNGEGDYVESTLDLDYYIGNDDGSFSWGGENFSGSASNITLDIEGDDNIPVLRAELNPMDGDPVEANVNLSERIGNDCGTLIFLA
Question: Which “glycan array binding signal (z-score)” value (Fuc(a1-2)Gal(b1-4)GlcNAc) does the source give for B1 here?
Answer: -0.133

Question: And the “glycan array binding signal (z-score)” value [1]?
Answer: -0.106

Question: What about the “glycan array binding signal (z-score)” value [2] of the same binder?
Answer: -0.109

Question: And the “glycan array binding signal (z-score)” value [3]?
Answer: -0.121

Question: What about the “glycan array binding signal (z-score)” value [4] of the same binder?
Answer: -0.14

Question: And the “glycan array binding signal (z-score)” value [5]?
Answer: -0.114

Question: And the “glycan array binding signal (z-score)” value [6]?
Answer: -0.135

Question: And the “glycan array binding signal (z-score)” value (Gal(a1-6)Glc)?
Answer: -0.128

Question: And the “glycan array binding signal (z-score)” value [7]?
Answer: -0.096

Question: What about the “glycan array binding signal (z-score)” value [8] of the same binder?
Answer: -0.094

Question: And the “glycan array binding signal (z-score)” value [9]?
Answer: -0.114

Question: And the “glycan array binding signal (z-score)” value [10]?
Answer: -0.14

Question: And the “glycan array binding signal (z-score)” value (Gal3S(b1-4)GlcNAc)?
Answer: -0.166

Question: And the “glycan array binding signal (z-score)” value [11]?
Answer: 0.005

Question: And the “glycan array binding signal (z-score)” value (GalNAc(b1-3)Gal)?
Answer: -0.146

Question: And the “glycan array binding signal (z-score)” value [12]?
Answer: -0.132

Question: And the “glycan array binding signal (z-score)” value [13]?
Answer: -0.131

Question: What about the “glycan array binding signal (z-score)” value [14] of the same binder?
Answer: -0.129

Question: What about the “glycan array binding signal (z-score)” value [15] of the same binder?
Answer: -0.112

Question: And the “glycan array binding signal (z-score)” value [16]?
Answer: -0.14

Question: What about the “glycan array binding signal (z-score)” value (Kdn(a2-3)Gal(b1-3)GalNAc) of the same binder?
Answer: -0.14

Question: And the “glycan array binding signal (z-score)” value (Kdn(a2-3)Gal(b1-4)GlcNAc)?
Answer: -0.117

Question: What about the “glycan array binding signal (z-score)” value [17] of the same binder?
Answer: 3.53

Question: What about the “glycan array binding signal (z-score)” value [18] of the same binder?
Answer: 7.75

Question: What about the “glycan array binding signal (z-score)” value [19] of the same binder?
Answer: 1.63

Question: And the “glycan array binding signal (z-score)” value [20]?
Answer: 12.7

Question: And the “glycan array binding signal (z-score)” value [21]?
Answer: 2.82

Question: And the “glycan array binding signal (z-score)” value [22]?
Answer: 5.4

Question: And the “glycan array binding signal (z-score)” value [23]?
Answer: 9.9

Question: And the “glycan array binding signal (z-score)” value [24]?
Answer: 8.33

Question: And the “glycan array binding signal (z-score)” value [25]?
Answer: 1.34

Question: And the “glycan array binding signal (z-score)” value [26]?
Answer: -0.119

Question: And the “glycan array binding signal (z-score)” value [27]?
Answer: -0.074

Question: What about the “glycan array binding signal (z-score)” value [28] of the same binder?
Answer: -0.115

Question: What about the “glycan array binding signal (z-score)” value [29] of the same binder?
Answer: -0.09

Question: What about the “glycan array binding signal (z-score)” value [30] of the same binder?
Answer: -0.14

Question: And the “glycan array binding signal (z-score)” value [31]?
Answer: -0.156

Question: What about the “glycan array binding signal (z-score)” value [32] of the same binder?
Answer: -0.128

Question: What about the “glycan array binding signal (z-score)” value [33] of the same binder?
Answer: -0.142

Question: What about the “glycan array binding signal (z-score)” value (Neu5Ac(b2-6)GalNAc) of the same binder?
Answer: -0.108

Question: What about the “glycan array binding signal (z-score)” value [34] of the same binder?
Answer: -0.134

Question: And the “glycan array binding signal (z-score)” value (Neu5Gc(a2-3)Gal(b1-4)Glc)?
Answer: -0.113
